Measurements reported in PubChem BioAssay.
Active and inactive are the calls of the source.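 How the source made its calls, unless noted: active means binding below the plate cutoff, the plate median minus 3 SD, with a reading above zero; inconclusive means below the plate cutoff but reading exactly zero; inactive means the rest.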

Experiments:
[1] = inhibitors of CD8+ T cell-vesicle binding, pilot screen, LFA-1/ICAM-1 modulator project, MLPCN validation set, flow cytometry (AID 2523;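 active means response below a set limit, under 55% cells CD8-positive and vesicle-bound, and CD8 cells' 90th-percentile brightness under 279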;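 on vesicle binding response: mean PE anti-B7-1 fluorescence of CD8+ cells relative to row control; 100% = QL9-loaded vesicles with DMSO vehicle in the same plate row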); settings: 2C mouse CD8+ T cells, at 7 µM, stronger effect = lower value; double positive events: measured here: CD8+/vesicle+ event percentage
[2] = biological target: Integrin beta-1 (Homo sapiens) + Integrin alpha-4 (Homo sapiens) (UniProt P13612+P05556); test: inhibition of HUTS-21 binding to VLA-4, pilot screen, VLA-4 allosteric modulator project, U937 cells, HUTS-21 mAb, flow cytometry, validation set (AID 2674;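 active means inhibition above 50%, about 3 SD of the validation set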;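 further: antibody binding induced by the VLA-4 ligand LDV present at three times its Kd; 0% = LDV ligand with antibody and no compound and 100% = antibody without LDV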); settings: HUTS-21 LIBS mAb binding, at 6.7 µM, stronger effect = higher value, binding induced by LDV ligand
Sequence of Integrin beta-1 (Homo sapiens) + Integrin alpha-4 (Homo sapiens) (P05556 whole entry, looked up): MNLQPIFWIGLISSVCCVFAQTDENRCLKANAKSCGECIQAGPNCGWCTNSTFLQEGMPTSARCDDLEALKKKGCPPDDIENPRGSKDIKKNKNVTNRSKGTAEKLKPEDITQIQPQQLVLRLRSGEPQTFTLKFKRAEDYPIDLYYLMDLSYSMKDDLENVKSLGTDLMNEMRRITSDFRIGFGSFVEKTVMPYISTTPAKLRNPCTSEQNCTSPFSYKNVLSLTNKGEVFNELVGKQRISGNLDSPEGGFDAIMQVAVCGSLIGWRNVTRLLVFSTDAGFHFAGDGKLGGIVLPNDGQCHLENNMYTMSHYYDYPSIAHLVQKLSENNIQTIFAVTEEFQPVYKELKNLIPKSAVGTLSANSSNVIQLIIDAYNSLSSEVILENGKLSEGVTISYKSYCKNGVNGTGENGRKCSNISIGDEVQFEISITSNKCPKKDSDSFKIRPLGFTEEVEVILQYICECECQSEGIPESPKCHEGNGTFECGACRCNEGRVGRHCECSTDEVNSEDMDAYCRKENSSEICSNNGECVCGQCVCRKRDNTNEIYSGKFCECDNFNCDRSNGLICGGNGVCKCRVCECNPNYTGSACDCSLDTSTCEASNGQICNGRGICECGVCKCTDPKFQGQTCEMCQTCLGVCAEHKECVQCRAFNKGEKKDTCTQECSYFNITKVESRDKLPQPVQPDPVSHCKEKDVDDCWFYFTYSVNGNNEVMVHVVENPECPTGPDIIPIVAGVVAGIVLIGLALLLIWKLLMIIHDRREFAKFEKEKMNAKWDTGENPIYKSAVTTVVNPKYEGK
Sequence of Integrin beta-1 (Homo sapiens) + Integrin alpha-4 (Homo sapiens) (P13612 whole entry, looked up): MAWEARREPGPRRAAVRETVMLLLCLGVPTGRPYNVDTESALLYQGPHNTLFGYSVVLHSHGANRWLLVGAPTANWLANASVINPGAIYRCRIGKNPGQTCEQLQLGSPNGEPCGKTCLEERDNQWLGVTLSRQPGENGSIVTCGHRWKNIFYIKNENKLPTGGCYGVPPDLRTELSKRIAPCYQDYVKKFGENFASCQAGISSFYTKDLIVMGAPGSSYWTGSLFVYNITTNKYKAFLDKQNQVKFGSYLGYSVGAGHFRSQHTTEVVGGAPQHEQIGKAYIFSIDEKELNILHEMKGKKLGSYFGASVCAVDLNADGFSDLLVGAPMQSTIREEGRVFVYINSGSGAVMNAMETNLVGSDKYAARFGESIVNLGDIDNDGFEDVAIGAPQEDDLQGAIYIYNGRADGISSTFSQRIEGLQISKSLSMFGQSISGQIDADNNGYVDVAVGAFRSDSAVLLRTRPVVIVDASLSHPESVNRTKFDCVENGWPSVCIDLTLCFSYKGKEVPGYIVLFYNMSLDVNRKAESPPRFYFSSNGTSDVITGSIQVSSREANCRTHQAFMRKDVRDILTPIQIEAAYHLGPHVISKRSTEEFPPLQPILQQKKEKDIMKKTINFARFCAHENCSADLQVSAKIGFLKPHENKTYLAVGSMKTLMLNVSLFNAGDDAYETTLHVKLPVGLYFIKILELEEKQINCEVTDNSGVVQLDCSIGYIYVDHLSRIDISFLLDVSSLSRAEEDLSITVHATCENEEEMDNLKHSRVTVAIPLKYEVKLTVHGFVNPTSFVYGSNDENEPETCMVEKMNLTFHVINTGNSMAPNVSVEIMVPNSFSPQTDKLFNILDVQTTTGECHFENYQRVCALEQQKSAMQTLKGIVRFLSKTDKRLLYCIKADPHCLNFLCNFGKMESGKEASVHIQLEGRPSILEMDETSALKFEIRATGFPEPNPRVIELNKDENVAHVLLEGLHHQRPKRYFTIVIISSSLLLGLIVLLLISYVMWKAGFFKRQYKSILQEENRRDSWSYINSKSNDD

[3] = superoxide lowering in aged yeast cells, pilot screen, validation compound set (AID 2706;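 active means superoxide response below 65% of plate, a cut near 3 SD across the whole screen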;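 further: yeast exposed to compound for one week at 30 degrees C before staining; 100% = mean of all compound wells on the same plate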); settings: S. cerevisiae aging, superoxide DHE fluorescence; at 10 µM, stronger effect = lower value
[4] = biological target: Beta-adrenergic receptor kinase 1 (Homo sapiens) (UniProt P25098); test: GRK2 binders displacing RNA aptamer, biochemical, validation, human GRK2, bead flow cytometry (AID 488806;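 active means aptamer binding inhibition above 30%, about 3 SD of noise from non-fluorescent compounds; inactive means inhibition at or below 30%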); settings: bead-bound GRK2, FAM-aptamer displacement, at 10 µM, stronger effect = higher value
Sequence of Beta-adrenergic receptor kinase 1 (Homo sapiens) (P25098 whole entry, looked up): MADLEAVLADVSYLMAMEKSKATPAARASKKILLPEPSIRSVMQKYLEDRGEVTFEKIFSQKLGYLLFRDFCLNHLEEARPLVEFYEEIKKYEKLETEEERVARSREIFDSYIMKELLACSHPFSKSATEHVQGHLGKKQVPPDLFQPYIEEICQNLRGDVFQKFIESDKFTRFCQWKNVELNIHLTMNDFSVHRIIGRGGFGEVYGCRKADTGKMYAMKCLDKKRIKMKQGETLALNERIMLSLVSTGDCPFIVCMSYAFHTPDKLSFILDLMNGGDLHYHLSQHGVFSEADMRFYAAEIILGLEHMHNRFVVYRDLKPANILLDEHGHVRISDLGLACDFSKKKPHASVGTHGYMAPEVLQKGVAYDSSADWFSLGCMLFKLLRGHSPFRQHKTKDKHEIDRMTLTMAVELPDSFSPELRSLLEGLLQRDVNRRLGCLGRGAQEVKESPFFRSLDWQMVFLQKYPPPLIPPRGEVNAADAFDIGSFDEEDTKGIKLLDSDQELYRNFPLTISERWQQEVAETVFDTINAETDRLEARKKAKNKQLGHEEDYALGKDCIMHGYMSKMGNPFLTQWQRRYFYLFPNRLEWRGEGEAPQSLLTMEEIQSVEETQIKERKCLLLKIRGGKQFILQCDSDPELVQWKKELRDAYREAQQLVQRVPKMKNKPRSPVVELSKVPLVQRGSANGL

[5] = biological target: Beta-2 adrenergic receptor (Homo sapiens) (UniProt P07550); test: beta2AR agonists driving receptor internalization, pilot screen, cell-based, FAP fluorogen, flow cytometry, validation set (AID 504459;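 active means percent response above 42, roughly 3 SD of non-fluorescent test compounds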;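 further: agonist-driven loss of surface beta2AR via internalization measured by FAP dye flow cytometry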); settings: Am2.2-beta2AR cells, FAP surface receptor flow cytometry; at 10 µM; stronger effect = higher value
Sequence of Beta-2 adrenergic receptor (Homo sapiens) (P07550 whole entry, looked up): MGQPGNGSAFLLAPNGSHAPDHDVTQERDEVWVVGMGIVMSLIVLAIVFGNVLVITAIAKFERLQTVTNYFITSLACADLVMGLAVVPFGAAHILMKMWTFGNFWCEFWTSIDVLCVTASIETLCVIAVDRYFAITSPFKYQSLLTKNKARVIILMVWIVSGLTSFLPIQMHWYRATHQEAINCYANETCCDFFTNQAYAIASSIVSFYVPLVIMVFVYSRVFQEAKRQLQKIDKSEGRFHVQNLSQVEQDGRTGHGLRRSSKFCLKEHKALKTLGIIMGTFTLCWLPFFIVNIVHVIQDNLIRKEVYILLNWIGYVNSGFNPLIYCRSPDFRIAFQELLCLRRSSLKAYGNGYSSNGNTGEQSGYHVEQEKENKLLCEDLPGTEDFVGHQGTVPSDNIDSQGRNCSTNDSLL

[6] = biological target: AP-2 complex subunit beta (Homo sapiens) (UniProt P63010); test: inhibitors of arrestin peptide binding to AP2, pilot screen, biochemical, validation set, GST-AP2 beads, flow cytometry (AID 504541;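 active means inhibition above 54%, about 3 SD of non-fluorescent compounds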;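 further: AP2 carries R879A mutation and is captured from E. coli lysate; bead-bound FITC arrestin peptide fluorescence measuring arrestin peptide binding to AP2; 0% = DMSO wells and 100% = excess unlabeled arrestin peptide control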); settings: FITC arrestin peptide, at 10 µM, stronger effect = higher value, AP2 beta2 appendage fragment, R879A mutant
Sequence of AP-2 complex subunit beta (Homo sapiens) (P63010 whole entry, looked up, the tested form may be a part, one chain of several): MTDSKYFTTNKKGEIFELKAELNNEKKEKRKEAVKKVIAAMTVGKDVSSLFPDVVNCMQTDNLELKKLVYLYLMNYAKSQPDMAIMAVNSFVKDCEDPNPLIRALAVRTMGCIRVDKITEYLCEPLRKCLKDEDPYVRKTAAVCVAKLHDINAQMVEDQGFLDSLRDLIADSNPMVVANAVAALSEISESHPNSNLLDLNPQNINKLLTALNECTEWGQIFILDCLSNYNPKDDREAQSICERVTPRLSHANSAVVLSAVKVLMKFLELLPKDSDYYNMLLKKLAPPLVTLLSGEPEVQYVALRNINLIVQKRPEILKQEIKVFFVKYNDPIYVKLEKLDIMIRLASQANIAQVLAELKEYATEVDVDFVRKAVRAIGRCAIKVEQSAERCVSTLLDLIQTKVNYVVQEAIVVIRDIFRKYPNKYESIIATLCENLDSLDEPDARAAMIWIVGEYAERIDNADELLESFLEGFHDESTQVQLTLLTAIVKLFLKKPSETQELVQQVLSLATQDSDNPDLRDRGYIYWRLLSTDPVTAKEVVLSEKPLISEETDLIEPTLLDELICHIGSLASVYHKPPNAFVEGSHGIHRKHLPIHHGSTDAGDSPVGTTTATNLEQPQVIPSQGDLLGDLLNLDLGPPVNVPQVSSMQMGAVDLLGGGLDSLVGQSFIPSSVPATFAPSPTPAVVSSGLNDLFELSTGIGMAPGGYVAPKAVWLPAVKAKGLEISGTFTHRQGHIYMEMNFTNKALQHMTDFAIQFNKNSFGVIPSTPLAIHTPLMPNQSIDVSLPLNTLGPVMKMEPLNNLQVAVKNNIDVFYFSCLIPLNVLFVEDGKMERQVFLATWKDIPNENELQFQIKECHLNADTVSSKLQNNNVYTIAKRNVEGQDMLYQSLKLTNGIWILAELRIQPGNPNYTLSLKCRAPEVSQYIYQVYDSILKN

[7] = yeast V-ATPase proton transport modulators, S. cerevisiae, pHLuorin, HTS validation (AID 504600; in the data active means response above about 15%;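 further: plate controls were DMSO for no effect and reference compound for full effect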); settings: S. cerevisiae pHLuorin cytosolic pH, at 10 µM, stronger effect = higher value
[8] = tested on: anti-desmoglein-3 scFv antibody binding to human DSG3; test: inhibitors of anti-DSG3 scFv binding to DSG3, pilot screen, biochemical, validation compound set, bead-based, flow cytometry (AID 588368); settings: Protein G beads, DSG3-Fc, scFv-GFP binding, at 10 µM, stronger effect = lower value;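 further: signal is the median channel fluorescence of bead-bound GFP antibody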
[9] = inhibitors of fungal efflux pumps CDR1, CDR2, MDR1, pilot screen, validation compound set, multiplex, phenotypic (AID 588506;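 active means efflux inhibition above 0.42, the validation set average plus 4 SD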;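 further: Nile Red retained in cells so higher fluorescence means more efflux inhibition; 0 = negative control wells and 1 = enniatin B 25 µM full block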); settings: S. cerevisiae pump-expressing triplex, Nile Red efflux flow cytometry; at 10 µM; stronger effect = higher value; the pumps come from Candida albicans
[10] = biological target: ATP-binding cassette sub-family B member 6 (Homo sapiens) (UniProt Q9NP58); test: ABCB6 transporter inhibitors, pilot screen, K562-ABCB6 cells, flow cytometry, validation set (AID 588550;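 active means inhibition above the screen-wide mean plus 3 SD, about 51%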;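 further: 0% = DMSO wells and 100% = benzethonium chloride 70 µM positive control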); settings: K562-ABCB6 porphyrin accumulation, 1 h, at 10 µM, stronger effect = higher value
Sequence of ATP-binding cassette sub-family B member 6 (Homo sapiens) (Q9NP58 whole entry, looked up): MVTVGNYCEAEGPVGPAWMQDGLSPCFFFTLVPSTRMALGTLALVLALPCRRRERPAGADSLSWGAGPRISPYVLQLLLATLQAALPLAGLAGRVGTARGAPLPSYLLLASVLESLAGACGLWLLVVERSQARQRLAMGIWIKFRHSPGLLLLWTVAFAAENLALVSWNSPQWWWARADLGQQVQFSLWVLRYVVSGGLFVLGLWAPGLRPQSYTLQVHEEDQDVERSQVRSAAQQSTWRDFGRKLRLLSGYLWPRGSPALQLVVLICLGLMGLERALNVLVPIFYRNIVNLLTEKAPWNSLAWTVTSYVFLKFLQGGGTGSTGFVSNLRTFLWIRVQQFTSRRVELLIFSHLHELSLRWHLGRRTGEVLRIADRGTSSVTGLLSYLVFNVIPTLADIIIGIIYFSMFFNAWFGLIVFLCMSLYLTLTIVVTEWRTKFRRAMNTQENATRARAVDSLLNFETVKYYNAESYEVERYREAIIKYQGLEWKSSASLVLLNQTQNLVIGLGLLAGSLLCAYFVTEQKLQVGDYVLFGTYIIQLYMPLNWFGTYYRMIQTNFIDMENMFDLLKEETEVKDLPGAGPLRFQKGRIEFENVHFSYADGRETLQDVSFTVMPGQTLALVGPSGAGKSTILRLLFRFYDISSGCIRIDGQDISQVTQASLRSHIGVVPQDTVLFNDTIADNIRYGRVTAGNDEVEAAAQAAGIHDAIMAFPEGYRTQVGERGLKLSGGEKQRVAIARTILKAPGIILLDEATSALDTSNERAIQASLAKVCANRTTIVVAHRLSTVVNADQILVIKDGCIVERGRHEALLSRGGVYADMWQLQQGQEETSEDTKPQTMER

[11] = promoters of myeloid differentiation in arrested cells, primary screen, cell-based, GFP/MAC1 double positive, flow cytometry, validation set (AID 588685;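 active means differentiation response of at least 50%, scaled between solvent and reference control, from cells with both markers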;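 further: compound exposure lasts four days before antibody staining and flow analysis; 0% = DMSO wells and 100% = 5 µM fulvestrant positive control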); settings: ER-HoxA9 marrow cells, stronger effect = higher value, normalized: vehicle 0, fulvestrant 100

CCn1c(O)c(/C=C2\C=Nc3ccccc32)sc1=O
inactive: vesicle binding response [1] 97.1% | inhibition [2] -0.31% | superoxide response (% of plate) [3] 108% | aptamer binding inhibition [4] 1% | response [5] -3.25% | inhibition [6] -17.2% | response [7] 0.06% | binding (% of control) [8] 97.5% | efflux inhibition (fraction of control) [9] -0.44 | inhibition [10] 4% | differentiation response [11] -5.68%
63.1%: double positive events [1]

COc1ccc2cc[nH]c2c1
inactive: vesicle binding response [1] 407% | inhibition [2] -5.38% | superoxide response (% of plate) [3] 104% | aptamer binding inhibition [4] 2% | response [5] -20.2% | inhibition [6] -3.08% | response [7] 0.61% | binding (% of control) [8] 103% | efflux inhibition (fraction of control) [9] 0 | inhibition [10] 5% | differentiation response [11] -10.9%
67.5%: double positive events [1]

COc1cc(C(=O)OCCCN(C)C)cc(OC)c1OC
60.1%: double positive events [1]
inactive: vesicle binding response [1] 180% | inhibition [2] 21.9% | superoxide response (% of plate) [3] 93.6% | aptamer binding inhibition [4] -2% | response [5] -28.8% | inhibition [6] 4.79% | response [7] 1.07% | binding (% of control) [8] 108% | efflux inhibition (fraction of control) [9] -0.09 | inhibition [10] -1% | differentiation response [11] -4.99%

COc1cc2c(cc1O)CC[C@@H]1[C@@H]2CC[C@]2(C)[C@@H](O)CC[C@@H]12
inactive: vesicle binding response [1] 139% | inhibition [2] 44.9% | superoxide response (% of plate) [3] 112% | aptamer binding inhibition [4] -7% | response [5] -10.9% | inhibition [6] -5.34% | response [7] -4.33% | binding (% of control) [8] 106% | efflux inhibition (fraction of control) [9] 0.04 | inhibition [10] -1% | differentiation response [11] -9.91%
58.8%: double positive events [1]

CN(C)CCOc1ccccc1Cc1ccccc1
inactive: vesicle binding response [1] 210% | inhibition [2] 23.6% | superoxide response (% of plate) [3] 85.8% | aptamer binding inhibition [4] 4% | response [5] -20.2% | inhibition [6] -8.22% | response [7] -1.1% | binding (% of control) [8] 104% | efflux inhibition (fraction of control) [9] -0.13 | inhibition [10] 14% | differentiation response [11] -1.05%
69.2%: double positive events [1]

Cc1ncc(C(=O)O)c(C(=O)O)c1N
inactive: vesicle binding response [1] 184% | inhibition [2] 4.42% | superoxide response (% of plate) [3] 110% | aptamer binding inhibition [4] 2% | inhibition [6] -2.62% | response [7] -3.73% | binding (% of control) [8] 100% | efflux inhibition (fraction of control) [9] -0.09 | inhibition [10] 8% | differentiation response [11] -14.7%
52.2%: double positive events [1]

O=C(Nc1cccc(-c2nc3ncccc3o2)c1)c1ccccc1
inactive: vesicle binding response [1] 159% | inhibition [2] 2.3% | superoxide response (% of plate) [3] 106% | aptamer binding inhibition [4] 1% | response [5] 17.2% | inhibition [6] -1.86% | response [7] 7.44% | binding (% of control) [8] 102% | efflux inhibition (fraction of control) [9] -0.06 | inhibition [10] 0% | differentiation response [11] -16.8%
56.1%: double positive events [1]

O=Cc1ccc(N2CCCCC2)cc1
54.6%: double positive events [1]
inactive: vesicle binding response [1] 201% | inhibition [2] 10.9% | superoxide response (% of plate) [3] 106% | aptamer binding inhibition [4] 3% | inhibition [6] -10.3% | response [7] 1.25% | binding (% of control) [8] 101% | efflux inhibition (fraction of control) [9] -0.05 | inhibition [10] 4% | differentiation response [11] -3.43%

COc1ccc(CCN=C(N)C(C)c2ccccc2)cc1OC (configuration not stated)
62.6%: double positive events [1]
inactive: vesicle binding response [1] 238% | inhibition [2] 5.69% | superoxide response (% of plate) [3] 93.8% | aptamer binding inhibition [4] 4% | response [5] -11.2% | inhibition [6] -6.07% | response [7] -1.3% | binding (% of control) [8] 97.3% | efflux inhibition (fraction of control) [9] -0.04 | inhibition [10] 5% | differentiation response [11] 7.82%

CCOC(=O)/C=C1\NC(C)(C)Cc2cc(OC)c(OC)cc21
inactive: vesicle binding response [1] 271% | inhibition [2] 5.03% | superoxide response (% of plate) [3] 102% | aptamer binding inhibition [4] 4% | response [5] 9.33% | inhibition [6] -4.08% | response [7] -1.95% | binding (% of control) [8] 101% | efflux inhibition (fraction of control) [9] 0.08 | inhibition [10] 7% | differentiation response [11] 31.2%
59.2%: double positive events [1]

CC(=O)N(CCC1(C(C)C)CCOC(C)(C)C1)Cc1ccco1 (configuration not stated)
64.3%: double positive events [1]
inactive: vesicle binding response [1] 276% | inhibition [2] -16.8% | superoxide response (% of plate) [3] 94.3% | aptamer binding inhibition [4] -4% | response [5] 3.66% | inhibition [6] 0.1% | response [7] -0.44% | binding (% of control) [8] 105% | efflux inhibition (fraction of control) [9] -0.09 | inhibition [10] 11% | differentiation response [11] 12.3%

COc1ccc(C2CNC(=O)C2)cc1OC1CCCC1 (configuration not stated)
53.3%: double positive events [1]
inactive: vesicle binding response [1] 151% | inhibition [2] -8.64% | superoxide response (% of plate) [3] 104% | aptamer binding inhibition [4] -6% | inhibition [6] 23.8% | response [7] -25.8% | binding (% of control) [8] 105% | efflux inhibition (fraction of control) [9] -0.12 | inhibition [10] 7% | differentiation response [11] -3.43%

Cc1ccsc1/C=N\NC(=O)c1ccc2c(c1)OCO2
62.5%: double positive events [1]
inactive: vesicle binding response [1] 183% | inhibition [2] 10.9% | superoxide response (% of plate) [3] 97% | aptamer binding inhibition [4] 3% | inhibition [6] 11.1% | response [7] 1.01% | binding (% of control) [8] 99.5% | efflux inhibition (fraction of control) [9] -0.12 | inhibition [10] 7% | differentiation response [11] 1.41%
